Assay outcomes (PubChem BioAssay)
TDP1 cell noCPT = qHTS for Inhibitors of human tyrosyl-DNA phosphodiesterase 1 (TDP1): qHTS in cells in absence of CPT | DT40 Tdp1-/- hTDP1 cells, no CPT, ATP luminescence, 48 h | Potency, µM (highest dose often 46.2 µM), for the others: at the top dose activity change, negative = growth inhibition, actives largely listed as inhibitors | 420,000 tested, 15% active | AID 686978, 2013; note: potency is the fitted concentration of half-maximal effect; % is set by controls: 0 for no effect and ±100 for the full control effect; nearly all actives have a fitted effect of over 55% in size
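Readout: luminescence from CellTiter-Glo after 30 min in the dark at RT. Cells: DT40 Tdp1-/- with stable hTDP1, 400/well. Exposure: compounds alone, ≥48 hr, 37 °C.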
HepG2 viability = counter-screen for TGF-b inhibitors: cytotoxicity in HepG2 cells. HepG2 CAGA-GFP viability, ATP luminescence, 18 h. Potency, µM (highest dose often 46.1 µM), inactives show top-dose activity change, negative = cytotoxicity, hits mostly cytotoxic. 410,000 tested, 0.76% active. AID 588856; note: potency is the fitted concentration of half-maximal effect
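HepG2 CAGA-GFP cells (1000/well, DMEM with 1% FBS) received compound, then TGF-beta at 500 pg/mL final, and were incubated 18 hours at 37 degrees C. Viability was read by CellTiter-Glo luminescence. Media-only wells were set as complete cell-killing and DMSO as no toxicity.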
TGFb SMAD3 inh = TGF-b pathway inhibition; HepG2 CAGA-GFP TGF-b/SMAD3 reporter, GFP fluorescence, 18 h; TGF-beta stimulated, 500 pg/mL final; Potency, µM (series often up to 46.1 µM), for the others: top-dose activity, negative = inhibition, most hits filed as inhibitors; 410,000 tested, 1.2% active; note: potency is the fitted concentration of half-maximal effect; % is set by controls: 0 for no effect and ±100 for the full control effect; nearly all actives have a fitted effect of over 65% in size
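TGF-beta reporter screen: HEPG2 CAGA-GFP, 1% FBS, 500 pg/mL TGF-beta final, 18 h; per-cell GFP summed per well; curves fitted and categorized by class.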
DT40 TDP1 CPT = growth inhibition of DT40 Tdp1-/-;hTDP1 cells with camptothecin (screen for TDP1 inhibitors) | Potency, µM (doses to about 46.2 µM), without a hit: at the highest dose activity change, negative = growth inhibition, usual class: inhibitors | 420,000 tested, 12% active | chicken DT40 Tdp1-/-;hTDP1 cells + 20 nM CPT, ATP luminescence, 48 h; note: potency is the fitted concentration of half-maximal effect; % is set by controls: 0 for no effect and ±100 for the full control effect; nearly all actives have a fitted effect of over 55% in size
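Chicken DT40 Tdp1-/- cells complemented with human TDP1, 400 cells/well, exposed to compounds plus 20 nM camptothecin for at least 48 h at 37 C; viability read as ATP content by CellTiter-Glo luminescence.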
TDP1 inh = TDP1 (human) enzyme inhibition; Q9NUW8; recombinant TDP1, AlphaScreen DNA substrate cleavage; Potency, µM (doses to about 130 µM), for inactives: at the highest dose activity change, negative = inhibition, most hits filed as inhibitors; 350,000 tested, 0.28% active; note: potency is the fitted concentration of half-maximal effect; % is set by controls: 0 for no effect and ±100 for the full control effect; nearly all actives have a fitted effect of over 40% in size
Target sequence (Q9NUW8 whole entry, looked up): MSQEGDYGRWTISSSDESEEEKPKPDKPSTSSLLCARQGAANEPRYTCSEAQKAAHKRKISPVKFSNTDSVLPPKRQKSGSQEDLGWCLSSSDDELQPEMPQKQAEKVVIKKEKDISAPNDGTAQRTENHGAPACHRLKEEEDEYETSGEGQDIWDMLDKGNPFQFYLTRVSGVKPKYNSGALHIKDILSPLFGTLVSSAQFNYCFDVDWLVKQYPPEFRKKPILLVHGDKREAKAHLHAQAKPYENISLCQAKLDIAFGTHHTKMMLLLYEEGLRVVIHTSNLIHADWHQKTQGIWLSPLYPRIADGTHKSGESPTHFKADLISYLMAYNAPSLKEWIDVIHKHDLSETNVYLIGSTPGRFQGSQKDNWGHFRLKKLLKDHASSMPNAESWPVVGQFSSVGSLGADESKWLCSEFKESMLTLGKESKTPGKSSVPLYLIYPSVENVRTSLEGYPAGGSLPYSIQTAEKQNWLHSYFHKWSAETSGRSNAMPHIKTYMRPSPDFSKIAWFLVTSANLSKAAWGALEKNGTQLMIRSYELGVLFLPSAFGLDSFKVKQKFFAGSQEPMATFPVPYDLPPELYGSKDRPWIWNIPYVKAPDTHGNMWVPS
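AlphaScreen read-out: signal falls as enzyme removes the 3' tyrosine-FITC from a 5'-biotinylated DNA oligo (15 nM, 5 min, RT). Enzyme was E. coli-made recombinant Tdp1 at 1 nM, exposed to compound for 15 min beforehand; beads 10 ug/ml, 10 min.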
IL-1B inflam inh = inhibitors of inflammasome signaling (IL-1 beta secretion); THP-1 LPS/ATP IL-1B secretion, AlphaLISA, 16 h; stronger effect = lower value; activity change, % at 57.5 µM; 360,000 tested, 4.7% active; AID 743279; in the data active = activity change below about -50%; inconclusive = mostly about -30% to -49%; note: % is set by controls: 0 for no effect and ±100 for the full control effect
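THP-1 cells pretreated 1 hr with compounds (up to 57.5 uM final), then stimulated with LPS (250 ng/mL final) plus ATP (1.25 mM final); secreted IL-1B measured by AlphaLISA after 16 hr, decreased signal indicating inhibition.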
* hit, by the source's call; ? = inconclusive; . = no result given; [ ] = dose if it differs, or a comment. Sampled rows, rich in hits. Any-hit rate of the full collection: about 19%. Unless noted, calls come from the whole dose curve; as a rule, active = well fitted curve in the direction sought with a large enough effect; inconclusive = small, poorly fitted or top-dose-only effect, or another doubt; inactive = no such curve, though single readings can be large; an effect the other way counts as inactive or inconclusive.

SMILES | TDP1 cell noCPT | HepG2 viability | TGFb SMAD3 inh | DT40 TDP1 CPT | TDP1 inh | IL-1B inflam inh
O=C(C1CCC(CNS(=O)(=O)c2cccc3nsnc23)CC1)N1CCN(c2ccccn2)CC1 (stereo unspecified) | 23µM* | -36% | -3% | ? | 8% | 10
Cc1ccc(-c2nnc(N3CCOCC3)c3ccccc23)cc1S(=O)(=O)NCC1CCCO1 (stereo unspecified) | 26µM* | -46% | 14% | ? | 0% | ?
COc1cc(SC)ccc1C(=O)NNC(=O)c1cc(C)oc1C | 15µM* | 7.9µM* | 10% | ? | 0% | -3
CC(C)[C@@H](CC(=O)N[C@@H]1CCCC[C@H]1C(=O)N[C@H](CC(=O)N[C@@H](CCC(=O)O)CC(=O)O)Cc1ccccc1)NC(=O)C[C@H](CO)NC(=O)[C@@H]1CNCC[C@H]1N | . | . | . | . | 4% | .
Cn1cc(C(=O)C(=O)N2CCCc3ccccc32)c2ccccc21 | 13µM* | -40% | -9% | 16µM* | 2% | 21
COC(=O)c1ccc(Cn2c(SCC(=O)Nc3ccc(F)cc3)nc3ccccc32)cc1 | ? | -24% | 2% | ? | -1% | .
CCc1ccc(Oc2c(C(F)(F)F)oc3c(CN4CCCC(C)C4)c(O)ccc3c2=O)cc1 (stereo unspecified) | 6% | -20% | -20% | 3% | -1% | .
COc1cccc(-n2c(-c3ccc(C)cc3)cc3c2CC(C)(C)CC3=O)c1 | ? | -15% | -13% | ? | 14% | .
CCCCC(CC)CNC(=O)C1CCC(CNS(=O)(=O)c2cccc3nsnc23)CC1 (stereo unspecified) | 21µM* | -13% | 1% | ? | 2% | .
O=C(Cn1cc(C(=O)C(F)(F)F)c2ccccc21)Nc1ccccc1F | 3% | 11µM* | 9% | 8% | . | 21
Cc1ccc(S(=O)(=O)N(C)CCCC(=O)Nc2ccncc2)cc1 | 13µM* | -18% | -21% | 10µM* | 1% | 36
CCOc1ccc(CC(=O)Nc2ccc(S(=O)(=O)N3CCCC3)cc2)cc1 | 15µM* | 11% | -7% | ? | 7% | 11
Cc1ccc(N/N=C/c2c(C)c(C#N)c(=O)n(C)c2O)cc1C | ? | 0% | -12% | ? | -1% | 8
CCOCCCNC(=O)C(c1ccc(C)cc1)N(Cc1ccc2c(c1)OCO2)C(=O)c1ccc(NC(C)=O)cc1 (stereo unspecified) | ? | 2% | 18% | 15µM* | 0% | .
O=C(Cc1ccc(Br)cc1)NCCc1ccc(Cl)cc1Cl | ? | -32% | -5% | -25% | -3% | -60*
COc1ccc(-c2c(=O)n(OC)c3ccccc3[n+]2[O-])cc1OC | 15µM* | -27% | -1% | 12µM* | . | -16
CC(C)=CCC/C(C)=C/CO/N=C1/C[C@@H](O)[C@@H](O)[C@@H]2[C@@H]3C(=O)N(C[C@@H]4CCCO4)C(=O)[C@H]3CC[C@H]12 | . | . | . | . | 8%[21 µM] | .
O=C1NC(=O)C2C3C=CC(C3)C12 (stereo unspecified) | . | . | . | . | 6% | .
COC(=O)c1ccc2nc(C3CCCCC3)c(Cc3ccc(C)cc3)n2c1 | 23µM* | -25% | ? | 26µM* | . | 6
COCCN=c1scc(-c2ccc3c(c2)NC(=O)CO3)n1/N=C(\C)c1ccc(O)cc1 | ? | -27% | -3% | ? | 12% | -61*
COc1ccc(C(=O)NCC(=O)OCc2cc(=O)n3nc(C4CCCCC4)sc3n2)cc1 | -5% | -6% | -31% | -25% | 6% | .
CCOC(=O)c1c(NC(C)=O)sc2c(OCC(O)CN(CC)CC)c(Br)ccc12 (stereo unspecified) | 21µM* | -27% | -16% | ? | 6% | ?
Cc1ccccc1NC(C)C(=O)N/N=C/c1ccccc1OCc1cccc(Br)c1 (stereo unspecified) | ? | 4% | 0% | ? | 4% | ?
COc1ccc(C2/C=C\CN(CC3CC3)C(Cc3ccccc3)C(=O)N2Cc2ccc(F)cc2)cc1 (stereo unspecified) | . | -1% | -2% | . | 7% | .
COc1ccc(S(=O)(=O)CC(=O)c2cc3cc(Br)ccc3oc2=O)cc1 | 12µM* | -61% | 13µM* | ? | 6% | 3
SMILES | TDP1 cell noCPT | HepG2 viability | TGFb SMAD3 inh | DT40 TDP1 CPT | TDP1 inh | IL-1B inflam inh
O=C(Cn1nc(C(=O)O)c2ccccc2c1=O)Nc1cccc(S(=O)(=O)N2CCCCC2)c1 | -20% | -11% | -1% | -25% | 3% | -9
COc1ccc(S(=O)(=O)N2CCCCCC2)cc1C(=O)N(C)Cc1c(F)cccc1Cl | -23% | -4% | -3% | ? | 0% | -14
CCCCN(CCC#N)c1ccc(/C=C/c2ccnc3ccccc23)cc1 | 10µM* | -21% | ? | 10µM* | . | .
S=C(NCCCN1CCOCC1)N1CCN(c2nc(-c3ccc(Cl)cc3)cs2)CC1 | 4.1µM* | 11µM* | 13µM* | 7.3µM* | -3% | -70*
CN(C)C(=O)c1ccc(-c2ccc3ncnc(NCc4cccs4)c3c2)cc1 | -25% | . | . | -28% | . | .
COc1ccc(/C=C2/SC(=O)N(CCNC(=O)C3CC(=O)N(Cc4ccccc4)C3)C2=O)cc1 (stereo unspecified) | ? | -18% | -21% | ? | . | -3
CCOC(=O)c1cccnc1SCC(=O)NCc1ccccc1 | -11% | 3% | -16% | 1% | 2% | 12
CN(NS(=O)(=O)c1ccc(Br)cc1)c1nc(C(F)(F)F)nc2ccccc12 | ? | -43% | ? | 23µM* | 2% | -55*
Cc1cc(C)cc(-n2ccnc2SCC(=O)Nc2ccccc2F)c1 | 16µM* | -20% | 14% | 23µM* | 10% | .
CC(=O)Nc1ccc(N(C(=O)c2ccccn2)C(C(=O)NC2CCCCC2)c2ccc(F)cc2)cc1 (stereo unspecified) | -4% | 1% | 4% | 1% | 11% | 12
